Laboratory results taken from PubChem BioAssay AID1159580 (chemical genetic matrix, 2015).
In all, about 5,500 compounds went through this assay and about 2,000 (36%) were called active. About 18% were inconclusive and are not listed. Rule as the data show it: active = normalized growth mostly below about 0.91 (no sharp cut-off); inconclusive = no clear call, values can overlap the other calls; inactive = mostly above about 0.92. The list shows a part of the results.

Experiment: chemical genetic growth profiling, strain panel (AID 1159580);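 also: tested at 20 µM; growth read once vehicle control cultures reached saturation at 30 °C; 1 = growth at the plate median or of vehicle wells; lower values mean less growth of the strain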
Settings: growth OD

Measured: normalized growth

COC(=O)[C@H]1[C@H]2C[C@@H]3c4[nH]c5cc(OC)ccc5c4CCN3C[C@H]2C[C@@H](OC(=O)c2cc(OC)c(OC)c(OC)c2)[C@@H]1OC
inactive: S. cerevisiae deletion strains, locus YKL009W, strain mrt4, stronger effect = lower value 1.02 | S. cerevisiae deletion strains, locus YKL068W, stronger effect = lower value 1.01 | S. cerevisiae deletion strains, locus YKL085W, strain MDH1 (second series), stronger effect = lower value 1.01 | S. cerevisiae deletion strains, locus YKL085W, strain MDH1, stronger effect = lower value 1.01 | S. cerevisiae deletion strains, locus YKL160W, strain elf1, stronger effect = lower value 0.961 | S. cerevisiae deletion strains, locus YKL190W, strain CNB1, stronger effect = lower value 0.967 | S. cerevisiae deletion strains, locus YKR001C, strain vps1, stronger effect = lower value 1.03 | S. cerevisiae deletion strains, locus YKR026C, strain gcn3, stronger effect = lower value 0.99 | S. cerevisiae deletion strains, locus YKR091W, strain srl3, stronger effect = lower value 0.982 | S. cerevisiae deletion strains, locus YLL001W, strain dnm1, stronger effect = lower value 1.02 | S. cerevisiae deletion strains, locus YLL026W, stronger effect = lower value 0.975 | S. cerevisiae deletion strains, locus YLL041C, strain sdh2, stronger effect = lower value 0.983 | S. cerevisiae deletion strains, locus YLR027C, strain aat2, stronger effect = lower value 0.986 | S. cerevisiae deletion strains, locus YLR039C, strain RIC1, stronger effect = lower value 1.05 | S. cerevisiae deletion strains, locus YLR058C, strain SHM2, stronger effect = lower value 0.999 | S. cerevisiae deletion strains, locus YLR102C, strain apc9, stronger effect = lower value 1 | S. cerevisiae deletion strains, locus YLR113W, strain HOG1, stronger effect = lower value 0.971 | S. cerevisiae deletion strains, locus YLR221C, strain rsa3, stronger effect = lower value 1.02 | S. cerevisiae deletion strains, locus YLR258W, strain gsy2, stronger effect = lower value 0.965 | S. cerevisiae deletion strains, locus YLR262C, strain YPT6 (second series), stronger effect = lower value 1 | S. cerevisiae deletion strains, locus YLR262C, strain YPT6, stronger effect = lower value 1.05 | S. cerevisiae deletion strains, locus YLR268W, strain sec22, stronger effect = lower value 1.04 | S. cerevisiae deletion strains, locus YLR320W, strain mms22, stronger effect = lower value 0.978 | S. cerevisiae deletion strains, locus YLR330W, strain CHS5, stronger effect = lower value 1 | S. cerevisiae deletion strains, locus YLR342W, strain FKS1 (second series), stronger effect = lower value 0.951 | S. cerevisiae deletion strains, locus YLR342W, strain FKS1, stronger effect = lower value 0.959 | S. cerevisiae deletion strains, locus YLR357W, strain rsc2, stronger effect = lower value 0.977 | S. cerevisiae deletion strains, locus YLR370C, strain arc18, stronger effect = lower value 0.976 | S. cerevisiae deletion strains, locus YLR371W, strain rom2, stronger effect = lower value 1.01 | S. cerevisiae deletion strains, locus YLR384C, strain iki3, stronger effect = lower value 0.989 | S. cerevisiae deletion strains, locus YLR418C, strain cdc73, stronger effect = lower value 0.977 | S. cerevisiae deletion strains, locus YML016C, strain PPZ1, stronger effect = lower value 1 | S. cerevisiae deletion strains, locus YML032C, strain rad52, stronger effect = lower value 1.02 | S. cerevisiae deletion strains, locus YML120C, strain ndi1, stronger effect = lower value 1 | S. cerevisiae deletion strains, locus YML124C, strain tub3, stronger effect = lower value 1.02 | S. cerevisiae deletion strains, locus YMR058W, strain fet3, stronger effect = lower value 0.986 | S. cerevisiae deletion strains, locus YMR078C, strain ctf18, stronger effect = lower value 1.01 | S. cerevisiae deletion strains, locus YMR125W, strain sto1, stronger effect = lower value 0.986 | S. cerevisiae deletion strains, locus YMR129W, stronger effect = lower value 0.981 | S. cerevisiae deletion strains, locus YMR205C, strain PFK2, stronger effect = lower value 0.982 | S. cerevisiae deletion strains, locus YMR223W, strain ubp8, stronger effect = lower value 0.995 | S. cerevisiae deletion strains, locus YMR231W, strain pep5, stronger effect = lower value 1 | S. cerevisiae deletion strains, locus YMR263W, strain SAP30, stronger effect = lower value 0.979 | S. cerevisiae deletion strains, locus YMR307W, strain GAS1, stronger effect = lower value 0.912 | S. cerevisiae deletion strains, locus YNL067W, strain RPL9B, stronger effect = lower value 0.994 | S. cerevisiae deletion strains, locus YNL071W, strain lat1, stronger effect = lower value 0.971 | S. cerevisiae deletion strains, locus YNL128W, strain TEP1, stronger effect = lower value 1 | S. cerevisiae deletion strains, locus YNL153C, strain GIM3, stronger effect = lower value 1 | S. cerevisiae deletion strains, locus YNL183C, strain NPR1, stronger effect = lower value 0.949 | S. cerevisiae deletion strains, locus YNL209W, strain ssb2, stronger effect = lower value 0.984 | S. cerevisiae deletion strains, locus YNL233W, strain BNI4, stronger effect = lower value 0.997 | S. cerevisiae deletion strains, locus YNL248C, strain rpa49, stronger effect = lower value 0.955 | S. cerevisiae deletion strains, locus YNL250W, strain rad50, stronger effect = lower value 1.01 | S. cerevisiae deletion strains, locus YNL271C, strain bni1, stronger effect = lower value 1.02 | S. cerevisiae deletion strains, locus YNL298W, strain CLA4, stronger effect = lower value 1.02 | S. cerevisiae deletion strains, locus YNL307C, strain MCK1, stronger effect = lower value 1.01 | S. cerevisiae deletion strains, locus YNL322C, strain KRE1 (second series), stronger effect = lower value 0.976 | S. cerevisiae deletion strains, locus YNL322C, strain KRE1, stronger effect = lower value 0.995 | S. cerevisiae deletion strains, locus YNR049C, strain mso1, stronger effect = lower value 0.972 | S. cerevisiae deletion strains, locus YNR052C, strain pop2, stronger effect = lower value 1 | S. cerevisiae deletion strains, locus YOL006C, strain TOP1, stronger effect = lower value 0.989 | S. cerevisiae deletion strains, locus YOL012C, strain htz1 0.714 | S. cerevisiae deletion strains, locus YOL147C, strain pex11, stronger effect = lower value 1.02 | S. cerevisiae deletion strains, locus YOR001W, strain rrp6, stronger effect = lower value 1.03 | S. cerevisiae deletion strains, locus YOR061W, strain CKA2, stronger effect = lower value 0.999 | S. cerevisiae deletion strains, locus YOR069W, strain VPS5, stronger effect = lower value 1 | S. cerevisiae deletion strains, locus YOR070C, strain gyp1, stronger effect = lower value 0.983 | S. cerevisiae deletion strains, locus YOR080W, strain dia2, stronger effect = lower value 0.982 | S. cerevisiae deletion strains, locus YOR083W, strain WHI5, stronger effect = lower value 0.948 | S. cerevisiae deletion strains, locus YOR106W, strain vam3, stronger effect = lower value 0.947 | S. cerevisiae deletion strains, locus YOR136W, strain idh2, stronger effect = lower value 1.02 | S. cerevisiae deletion strains, locus YOR144C, strain elg1, stronger effect = lower value 1.01 | S. cerevisiae deletion strains, locus YOR184W, strain ser1, stronger effect = lower value 1.04 | S. cerevisiae deletion strains, locus YOR231W, strain MKK1, stronger effect = lower value 0.983 | S. cerevisiae deletion strains, locus YOR265W, strain rbl2, stronger effect = lower value 0.988 | S. cerevisiae deletion strains, locus YOR270C, strain vph1, stronger effect = lower value 0.969 | S. cerevisiae deletion strains, locus YOR290C, strain snf2, stronger effect = lower value 0.948 | S. cerevisiae deletion strains, locus YOR316C, strain cot1, stronger effect = lower value 1.01 | S. cerevisiae deletion strains, locus YPL051W, strain arl3, stronger effect = lower value 0.979 | S. cerevisiae deletion strains, locus YPL055C, strain LGE1, stronger effect = lower value 0.972 | S. cerevisiae deletion strains, locus YPL078C, strain atp4, stronger effect = lower value 0.972 | S. cerevisiae deletion strains, locus YPL106C, strain sse1, stronger effect = lower value 0.895 | S. cerevisiae deletion strains, locus YPL240C, strain hsp82, stronger effect = lower value 0.992 | S. cerevisiae deletion strains, locus YPL241C, strain CIN2, stronger effect = lower value 0.997 | S. cerevisiae deletion strains, locus YPL256C, strain CLN2, stronger effect = lower value 0.983 | S. cerevisiae deletion strains, locus YPR119W, strain clb2, stronger effect = lower value 1.01 | S. cerevisiae deletion strains, locus YPR141C, strain kar3, stronger effect = lower value 1.02 | S. cerevisiae deletion strains, locus YPR163C, strain tif3, stronger effect = lower value 1.02 | S. cerevisiae deletion strains, locus YPR167C, strain met16, stronger effect = lower value 1.01 | S. cerevisiae deletion strains, strain wtn01, stronger effect = lower value 1.01 | S. cerevisiae strains, strain wild type, stronger effect = lower value 0.986
